Screening data from PubChem.
Sampled rows, rich in hits. Any-hit rate of the full collection: about 1.5%.
Tb PFK block – qHTS Assay to Find Inhibitors of T. brucei phosphofructokinase; ATP-dependent 6-phosphofructokinase (Trypanosoma brucei brucei), O15648; T. brucei PFK, ADP-Glo luminescence; Potency, µM (titrated, usually from 57.5 µM), for inactives: at the top dose activity, negative = inhibition, hits mostly inhibitors; 0.17% of 330,000 active;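 further: potency means the concentration at half of the fitted maximal effect; 0% = uninhibited 1x PFK enzyme wells and -100% = no-enzyme wells; nearly all actives have a fitted effect of over 60% in size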
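Luminescent ADP detection (ADP-Glo, two-step: ATP depletion then ADP-to-ATP conversion for luciferase) reported PFK activity after 45 min room-temperature reaction of 1.25 nM enzyme with 0.5 mM F6P and 0.1 mM ATP at pH 8.0.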
PGK inhibitor – qHTS Assay to Find Inhibitors of Phosphoglycerate Kinase | Phosphoglycerate kinase, glycosomal (Trypanosoma brucei brucei), P07378 | 0.043% of 380,000 active | AID 602233, 2012 | Potency, µM (series often up to 57.5 µM), without a hit: at the highest dose activity change, negative = inhibition, actives largely listed as inhibitors | PGK/GAPDH coupled, Kinase-Glo luminescence, 60 min; further: potency means the concentration at half of the fitted maximal effect; on the % scale 0 is the no-effect control and ±100 the full control effect; nearly all actives have a fitted effect of over 60% in size
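Luminescent ATP detection (Kinase-Glo Plus) follows a 60-minute room-temperature incubation, with wells lacking PGK as controls. Buffer: 100 mM TEA (pH 7.6), 5 mM MgCl2, 0.01% Tween-20. Coupling enzyme GAPDH (100 nM final) supplies unstable 1,3-BPG in-well.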
TDP1 block – qHTS Assay for Inhibitors of Tyrosyl-DNA Phosphodiesterase (TDP1). Potency, µM (series often up to 130 µM), without a hit: at the highest dose activity change, negative = inhibition, usual class: inhibitors. recombinant TDP1, AlphaScreen DNA substrate cleavage. 0.28% of 350,000 active. Tyrosyl-DNA phosphodiesterase 1 (Homo sapiens), Q9NUW8; further: potency means the concentration at half of the fitted maximal effect; on the % scale 0 is the no-effect control and ±100 the full control effect; nearly all actives have a fitted effect of over 40% in size
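AlphaScreen read-out: signal falls as enzyme removes the 3' tyrosine-FITC from a 5'-biotinylated DNA oligo (15 nM, 5 min, RT). Enzyme was E. coli-made recombinant Tdp1 at 1 nM, exposed to compound for 15 min beforehand; beads 10 ug/ml, 10 min.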
FEN1 inhibitor – qHTS Assay for the Inhibitors of Human Flap endonuclease 1 (FEN1); Recombinant FEN1 flap cleavage, fluorescence, 15 min; Potency, µM (highest dose often 114 µM), for inactives: at the highest dose activity change, negative = inhibition, actives largely listed as inhibitors; 0.35% of 390,000 active; further: potency means the concentration at half of the fitted maximal effect; on the % scale 0 is the no-effect control and ±100 the full control effect; nearly all actives have a fitted effect of over 65% in size
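Reaction started by adding substrate (50 nM final) to 10 nM enzyme after 15 min room-temperature compound preincubation. Reads at 0 and 15 min, with data normalized and fitted to a four-parameter Hill equation.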
PI5P4Ka inh – qHTS for Inhibitors of phosphatidylinositol 5-phosphate 4-kinase (PI5P4K) | Phosphatidylinositol 5-phosphate 4-kinase type-2 alpha (Homo sapiens), P48426 | PI5P4Kalpha enzyme, ADP-Glo luminescence, 60 min; hits give low values | max response, % | 1.2% of 330,000 active; active means max response of -50% or lower; inconclusive means between -30% and -50%; inactive means -30% or higher; further: value at the top dose of about 77 µM; on the % scale 0 is the no-effect control and ±100 the full control effect
Target sequence (P48426 whole entry, looked up): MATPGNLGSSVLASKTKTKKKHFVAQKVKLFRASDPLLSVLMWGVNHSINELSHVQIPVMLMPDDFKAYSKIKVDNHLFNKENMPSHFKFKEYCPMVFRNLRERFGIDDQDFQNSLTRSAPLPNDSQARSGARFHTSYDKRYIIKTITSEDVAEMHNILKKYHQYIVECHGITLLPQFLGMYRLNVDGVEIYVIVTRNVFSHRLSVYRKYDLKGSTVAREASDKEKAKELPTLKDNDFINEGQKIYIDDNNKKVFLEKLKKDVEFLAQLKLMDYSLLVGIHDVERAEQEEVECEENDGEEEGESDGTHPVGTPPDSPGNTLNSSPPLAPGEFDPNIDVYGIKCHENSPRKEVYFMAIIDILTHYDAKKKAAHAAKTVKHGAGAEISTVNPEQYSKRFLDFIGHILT
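Controls without substrate or without enzyme flank wells where PI5P4Kalpha converts substrate using 5 microM ATP (final). Incubation lasts 60 minutes at room temperature; ADP formed is read by ADP-Glo luminescence.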
WRN helicase inh-1 – qHTS for Inhibitors of WRN Helicase. WRN helicase unwinding, fluorescent forked duplex, kinetic. Potency, µM (titrated, usually from 114 µM), for the others: at the top dose activity change, negative = inhibition, actives largely listed as inhibitors. 0.46% of 360,000 active; further: potency means the concentration at half of the fitted maximal effect; on the % scale 0 is the no-effect control and ±100 the full control effect; nearly all actives have a fitted effect of over 55% in size
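WRN at 20 nM final was preincubated with compound for 15 min at room temperature; reaction started with 100 nM forked duplex oligonucleotide carrying fluorophore and quencher plus 2 mM ATP (final). Unwinding followed kinetically by red fluorescence (ex 525/em 598 nm).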
WRN helicase inh-2 – qHTS for Inhibitors of WRN Helicase: Confirmatory Assay for Cherry-picked Compounds | shares compounds with WRN helicase inh-1 | WRN helicase DNA unwinding, fluorescence kinetic | Potency, µM (titrated, usually from 57.1 µM), without a hit: at the highest dose activity, negative = inhibition, hits mostly inhibitors | 63% of 610 active; further: potency means the concentration at half of the fitted maximal effect; nearly all actives have a fitted effect of over 65% in size
TO DNA binding – qHTS for Inhibitors of WRN Helicase: Thiazole Orange DNA Binding Counterscreen; AID 720499, 2013; thiazole orange DNA binding displacement, fluorescence; shares compounds with WRN helicase inh-1; 10% of 610 active; Potency, µM (highest dose often 57.1 µM), for inactives: at the top dose activity change, negative = inhibition, most hits filed as inhibitors;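 further: drop in dye fluorescence marks compound binding to DNA; potency means the concentration at half of the fitted maximal effect; on the % scale 0 is the no-effect control and ±100 the full control effect; nearly all actives have a fitted effect of over 60% in size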
BLM helicase inh – qHTS for Inhibitors of WRN Helicase: BLM Helicase Counterscreen for WRN Inhibitors | shares compounds with WRN helicase inh-1 | Recombinant BLM helicase DNA unwinding, red fluorescence | Potency, µM (doses to about 57.1 µM), for inactives: at the highest dose activity change, negative = inhibition, hits mostly inhibitors | 60% of 610 active | AID 720503, 2013; further: potency means the concentration at half of the fitted maximal effect; nearly all actives have a fitted effect of over 60% in size
The depositor's hits bear a star; i = inactive; ? = inconclusive; . = no result shown; [ ] = another dose, or the depositor's remark. Unless noted, the call rests on the fitted dose curve; in most records, active means well fitted curve in the direction sought with a large enough effect; inconclusive means small, poorly fitted or top-dose-only effect, or another doubt; inactive means no such curve, though single readings can be large; an effect the other way counts as inactive or inconclusive.

SMILES | Tb PFK block | PGK inhibitor | TDP1 block | FEN1 inhibitor | PI5P4Ka inh | WRN helicase inh-1 | WRN helicase inh-2 | TO DNA binding | BLM helicase inh
COc1ccc(OC)c(/C=N/Nc2nc(C)cc(=O)[nH]2)c1 | -1% | 0% | . | -16% | 4 | 89µM* | -13% | -4% | -20%
Cc1cc(=O)[nH]c(SCC(=O)NCc2ccco2)n1 | -7% | -21% | . | -12% | -22 | 19µM* | ? | -5% | 22µM*
COc1ccc(-c2c(-c3ccc4c(c3)OCO4)noc2-c2ccsc2)cn1 | . | . | . | 0% | . | . | . | . | .
COc1ccc(-n2nc(C(=O)O)c3csc(N)c3c2=O)cc1 | . | . | -14% | . | . | . | . | . | .
CCc1cc(C(=O)N=Nc2c(O)[nH]c3ccc([N+](=O)[O-])cc23)c2ccccc2n1 | 19% | -8% | 6% | ? | -3 | ? | 19µM* | 15µM* | 17µM*
Cc1cc(F)ccc1S(=O)(=O)N1CCCOC1CNC(=O)C(=O)NC1CCCC1 (centres undefined) | -6% | 0% | 0% | 3% | 10 | 1% | . | . | .
CC(=O)c1ccc(OCc2c(-c3ccccc3)nnn2CC(=O)NS(=O)(=O)c2ccc(C)cc2)cc1 | . | . | . | . | -6 | 6% | . | . | .
O=C1NN(c2ccc(Cl)c(Cl)c2)C(=O)/C1=C/c1ccc(-c2ccccc2C(=O)O)o1 | -17% | ? | . | ? | -58* | 32µM* | 19µM* | -17% | -23%
Nc1nnc(CC(=O)N/N=C/c2ccc(-c3cccc(C(=O)O)c3)o2)s1 | 4% | -8% | . | ? | -57* | ? | ? | -22% | ?
CCCCNC(=O)C1(C)CCCCN1C(=O)c1ccc2sccc2c1 (centres undefined) | . | . | . | . | 0 | -7% | . | . | .
N#Cc1c(C(=O)c2cccs2)no[n+]1[O-] | . | . | . | . | . | . | 22µM* | -8% | 24µM*
O=C(O)c1ccc(S(=O)(=O)N2CCC(n3nnc4cc(C(F)(F)F)ccc43)CC2)cc1 | 0% | -5% | . | 1% | -4 | -6% | . | . | .
Cc1cc(/C=N/NC(=O)c2ccncc2)c(C)n1-c1ccccc1 | -6% | 0% | 6% | -5% | -1 | -9% | . | . | .
CCCCCNC(=O)C(c1ccncc1)n1c(=O)c(-c2ccco2)nc2ccccc21 (centres undefined) | . | . | . | . | ? | 0% | . | . | .
COc1ccc(-c2cc(=O)oc3c(O)c(O)ccc23)cc1 | 6% | ? | . | -13% | -17 | 13µM* | 5.4µM* | -5% | 3.8µM*
Nc1ccc(C(=O)Nc2ccc(Nc3ccncc3)cc2)cc1 | 3% | -5% | -1% | -8% | -9 | 2% | . | . | .
